Results filed as inconclusive are left out. Activity calls are given as the source filed them. Unless noted, calls come from the whole dose curve; as a rule, active = well fitted curve in the direction sought with a large enough effect in the repeat runs; inconclusive = weak or mixed curves; inactive = no such curve, though single readings can be large; an effect the other way counts as inactive or inconclusive.
Tests used:
[1] = A CellTox Green Cytotoxicity Assay to monitor cytotoxicity in HEK293 cells - 32 hour (AID 1224881); note: nearly all actives have a fitted effect of over 40% in size
In short: (§1)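 Cytotoxicity was tracked continuously in HEK293 cells by a DNA-binding dye excluded from viable cells. Compounds were transferred in DMSO 5 h after seeding; fluorescence was recorded at intervals up to 40 h.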

[2] = A CellTox Green Cytotoxicity Assay to monitor cytotoxicity in HepG2 cells - 0 hour (AID 1224882); note: nearly all actives have a fitted effect of over 35% in size
In short: (§2)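 Real-time, homogeneous cytotoxicity readout: dead-cell DNA staining by CellTox Green in HepG2 monolayers, fluorescence measured at timed intervals up to 40 h of continuous compound exposure.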

[3] = A CellTox Green Cytotoxicity Assay to monitor cytotoxicity in HepG2 cells - 32 hour (AID 1224883); note: nearly all actives have a fitted effect of over 50% in size
In short: as §2

[4] = A CellTox Green Cytotoxicity Assay to monitor cytotoxicity in HEK293 cells - 8 hour (AID 1224884); note: nearly all actives have a fitted effect of over 35% in size
In short: as §1

[5] = qHTS RealTime-Glo MT Cell Viability Assay in HepG2 cells - 16 hour (AID 1224885); note: nearly all actives have a fitted effect of over 50% in size
In short: (§3)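 HepG2 cells were seeded at 600 cells/well together with NanoLuc luciferase and a cell-permeant prosubstrate, preincubated 5 h at 37 C/5% CO2, then pin-dosed with compounds in DMSO. Nonlytic luminescence from viable cells was read at each time point.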

[6] = qHTS RealTime-Glo MT Cell Viability Assay in HEK293 cells - 24 hour (AID 1224886); note: top concentration of the series differs between compounds; nearly all actives have a fitted effect of over 50% in size
In short: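 HEK293 cells were seeded at 600 cells/well together with NanoLuc luciferase and cell-permeant prosubstrate, preincubated 5 h at 37 C/5% CO2, then given compound in DMSO by pintool. Luminescence from viable-cell prosubstrate reduction was read repeatedly over 40 h.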

[7] = qHTS RealTime-Glo MT Cell Viability Assay in HEK293 cells - 8 hour (AID 1224887); note: top concentration of the series differs between compounds; nearly all actives have a fitted effect of over 50% in size
In short: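 Nonlytic bioluminescent viability monitoring. HEK293 at 600 cells/well with reagent; 5 h settle; compound transfer by pintool; plates held at 37 C and read at set time points.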

[8] = qHTS RealTime-Glo MT Cell Viability Assay in HepG2 cells - 0 hour (AID 1224889); note: nearly all actives have a fitted effect of over 50% in size
In short: as §3

[9] = A CellTox Green Cytotoxicity Assay to monitor cytotoxicity in HepG2 cells - 8 hour (AID 1224890); note: nearly all actives have a fitted effect of over 45% in size
In short: as §2

[10] = qHTS assay to identify small molecule antagonists of the estrogen receptor alpha (ER-alpha) signaling pathway using the BG1 cell line in the presence of 0.1 nM 17-beta-estradiol - cell viability counter screen (AID 1259241); note: nearly all actives have a fitted effect of over 40% in size
In short: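 Live-cell protease activity (CellTiter-Fluor fluorescence, 30 min) was read in the same wells after VM7Luc4E2 cells had been exposed to compounds with 0.1 nM 17beta-estradiol for 22 hr at 37C.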

[11] = qHTS assay to identify small molecule antagonists of the androgen receptor (AR) signaling pathway using the MDA cell line in the presence of 0.5 nM R1881 - cell viability counter screen (AID 1259242); note: nearly all actives have a fitted effect of over 45% in size
In short: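 Cytotoxicity toward MDA-kb2 cells is measured by CellTiter-Fluor live-cell protease fluorescence after 16 hr compound exposure at 37C in the presence of 0.5 nM R1881 stimulator.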

[12] = biological target: Estrogen receptor (Homo sapiens) (UniProt P03372); assay: qHTS assay to identify small molecule antagonists of the estrogen receptor alpha (ER-alpha) signaling pathway using the BG1 cell line in the presence of 0.1 nM 17-beta-estradiol (AID 1259244); note: nearly all actives have a fitted effect of over 50% in size
In short: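 After 5 days in hormone-depleted medium (charcoal-stripped serum, no phenol red), VM7Luc4E2 cells were seeded, incubated 24 h, then co-treated with compound and 0.1 nM (final) estradiol for 22 h before luminescence detection.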

[13] = qHTS assay to identify small molecule HDAC inhibitors (AID 1259364); note: top concentration of the series differs between compounds; nearly all actives have a fitted effect of over 45% in size
In short: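 Homogeneous cell-based luminescent assay of endogenous class I/II HDAC activity; HCT-116 cells, 2 h compound exposure, 30 min HDAC-Glo development at RT.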

[14] = qHTS assay to identify small molecule HDAC inhibitors - cell viability counter screen (AID 1259365)
In short: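 HCT-116 (wild type), 1,500 cells/well, overnight 37C/5% CO2; compound in DMSO 2hr; CellTiter-Glo 30min RT; luminescence read.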

[15] = qHTS assay to identify small molecule agonists of the sonic hedgehog signaling (Shh) pathway - cell viability counter screen (AID 1259366); note: nearly all actives have a fitted effect of over 50% in size
In short: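 CellTiter-Fluor fluorescence read-out, 1 hr at 37C, added after 23hr compound exposure. Cells: 3T3 Gli1-Luc, an NIH/3T3 clone with stably integrated Gli1-Luc reporter, plated 4hr before compound.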

[16] = qHTS assay to identify small molecule antagonists of the sonic hedgehog signaling (Shh) pathway - cell viability counter screen (AID 1259367); note: nearly all actives have a fitted effect of over 55% in size
In short: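 After a 4 hr settling period, 3T3 Gli1-Luc cells were treated with DMSO-dissolved chemicals and conditioned medium, kept 24 hr at 37C in 5% CO2, and assayed for viability by CellTiter-Fluor fluorescence following 1 hr reagent incubation.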

[17] = qHTS assay to identify small molecule agonists of the sonic hedgehog signaling (Shh) pathway (AID 1259368; calls by dose curve;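 note: NIH/3T3-derived 3T3Gli1-Luc cells carrying a stable Gli1-driven firefly luciferase reporter; series mostly up to about 92 µM; nearly all actives have a fitted effect of over 15% in size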)
In short: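 Steps: seed 3T3 Gli1-Luc cells, incubate 4 hr at 37 C, pin-transfer compounds in DMSO alongside a positive control, incubate 24 hr, add luciferase detection reagent, wait 30 min at room temperature, read luminescence.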

[18] = qHTS assay to identify small molecule phospholipidosis (PLD) inducers (AID 1259344; active = well fitted curve in the direction sought with a large enough effect; an effect the other way counts as inactive or inconclusive)
In short: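 HepG2 cells grown on collagen I take up LipidTOX Red while exposed to compound for 24 h; after fixation they are imaged at 20x and pit metrics are extracted.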

[19] = A CellTox Green Cytotoxicity Assay to monitor cytotoxicity in HEK293 cells - 16 hour (AID 1224888); note: nearly all actives have a fitted effect of over 35% in size
In short: as §1

[20] = biological target: Androgen receptor (Homo sapiens) (UniProt P10275); assay: qHTS assay to identify small molecule antagonists of the androgen receptor (AR) signaling pathway using the MDA cell line in the presence of 0.5 nM R1881 (AID 1259243); note: nearly all actives have a fitted effect of over 50% in size
In short: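 Steps: seed MDA-kb2 cells, incubate 5 hr at 37C; pin-transfer compounds in DMSO; add R1881 to 0.5 nM final; incubate 16 hr; add ONE-Glo, wait 30 min at room temperature; read luminescence.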

Measured: Potency

Chain of Androgen receptor (Homo sapiens) (P10275 whole entry, looked up): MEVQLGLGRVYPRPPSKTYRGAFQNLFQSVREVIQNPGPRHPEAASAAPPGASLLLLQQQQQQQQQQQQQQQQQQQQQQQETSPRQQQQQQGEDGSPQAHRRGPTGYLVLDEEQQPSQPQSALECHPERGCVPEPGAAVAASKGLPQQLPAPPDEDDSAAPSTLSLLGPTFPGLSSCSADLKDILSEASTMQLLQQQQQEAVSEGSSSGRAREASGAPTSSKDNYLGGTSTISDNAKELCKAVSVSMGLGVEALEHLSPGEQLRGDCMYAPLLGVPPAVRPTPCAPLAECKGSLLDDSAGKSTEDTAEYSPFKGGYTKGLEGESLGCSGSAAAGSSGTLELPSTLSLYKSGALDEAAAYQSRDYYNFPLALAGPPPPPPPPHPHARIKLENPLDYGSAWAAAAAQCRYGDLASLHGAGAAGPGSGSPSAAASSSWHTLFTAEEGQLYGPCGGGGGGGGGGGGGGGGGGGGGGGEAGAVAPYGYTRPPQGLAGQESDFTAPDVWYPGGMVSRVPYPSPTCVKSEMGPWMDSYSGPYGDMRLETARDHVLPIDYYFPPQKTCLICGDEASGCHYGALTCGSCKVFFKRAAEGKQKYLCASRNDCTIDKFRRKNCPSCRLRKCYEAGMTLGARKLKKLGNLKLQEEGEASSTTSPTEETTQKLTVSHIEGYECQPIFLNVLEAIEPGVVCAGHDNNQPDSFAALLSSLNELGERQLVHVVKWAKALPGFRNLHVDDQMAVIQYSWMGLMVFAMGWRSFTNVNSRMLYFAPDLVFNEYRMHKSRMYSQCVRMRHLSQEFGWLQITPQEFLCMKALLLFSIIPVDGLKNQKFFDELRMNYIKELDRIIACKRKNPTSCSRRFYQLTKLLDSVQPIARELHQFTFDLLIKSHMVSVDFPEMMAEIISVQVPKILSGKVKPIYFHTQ
Chain of Estrogen receptor (Homo sapiens) (P03372 whole entry, looked up): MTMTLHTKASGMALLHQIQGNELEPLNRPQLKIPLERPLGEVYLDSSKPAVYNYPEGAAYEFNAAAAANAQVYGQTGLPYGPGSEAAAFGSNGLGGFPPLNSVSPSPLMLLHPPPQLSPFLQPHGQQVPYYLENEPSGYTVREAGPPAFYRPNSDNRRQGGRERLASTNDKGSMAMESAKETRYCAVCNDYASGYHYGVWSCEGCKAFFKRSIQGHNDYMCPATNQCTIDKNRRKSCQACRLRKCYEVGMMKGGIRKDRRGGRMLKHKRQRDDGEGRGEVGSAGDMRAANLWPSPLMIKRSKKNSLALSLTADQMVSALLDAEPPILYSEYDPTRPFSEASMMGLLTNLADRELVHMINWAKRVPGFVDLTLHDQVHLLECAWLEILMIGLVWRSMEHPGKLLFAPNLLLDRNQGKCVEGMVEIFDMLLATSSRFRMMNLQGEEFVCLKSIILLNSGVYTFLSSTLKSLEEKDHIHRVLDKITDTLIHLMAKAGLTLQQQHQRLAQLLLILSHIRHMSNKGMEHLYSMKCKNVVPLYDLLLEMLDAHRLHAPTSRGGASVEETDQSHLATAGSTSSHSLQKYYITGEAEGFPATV

O=C1CC(c2ccc(Cl)cc2)CC(=O)N1
not listed: [18] | [19] | [20]
inactive: all other assays above

O=C1c2ccccc2C(=O)C1c1ccccc1
not listed: [19] | [20]
inactive: all other assays above

CCCCCCCCCCCCCC
not listed: [8] | [12] | [18] | [20]
inactive: all other assays above

C=C(C)C(=O)OCCN(CC)CC
not listed: [8] | [11] | [12] | [18]
inactive: all other assays above

O=C(O)CCSSCCC(=O)O
not listed: [18] | [19]
inactive: all other assays above

O=S(=O)(O)c1ccc2cc(O)c(S(=O)(=O)O)cc2c1
not listed: [9] | [11] | [18] | [19] | [20]
inactive: all other assays above

CCCCCCCCC1CCC(=O)O1 (stereo not drawn)
not listed: [10] | [12] | [18] | [19] | [20]
inactive: all other assays above

CN(CCOc1ccc(NS(C)(=O)=O)cc1)CCc1ccc(NS(C)(=O)=O)cc1
not listed: [12] | [14] | [19] | [20]
inactive: all other assays above

CC(C)CCCCOC(=O)c1ccccc1C(=O)OCCCCC(C)C
not listed: [7] | [11] | [12] | [18] | [20]
inactive: all other assays above

CC(C)N(c1ccccc1)C(C)C
not listed: [7] | [12] | [18] | [20]
inactive: all other assays above

O=C(CS(=O)Cc1ccco1)NC/C=C\COc1cc(CN2CCCCC2)ccn1 (stereo not drawn)
not listed: [7] | [12] | [14] | [20]
inactive: all other assays above

CCN1CCc2nc(N)oc2CC1
not listed: [7] | [20]
inactive: all other assays above

CCO[Si](CCCS)(OCC)OCC
not listed: [4] | [6] | [7] | [11] | [12] | [18] | [19] | [20]
inactive: all other assays above

CCOC(=O)c1ccc(OC(=O)CCCCCN=C(N)N)cc1
not listed: [7] | [12] | [13] | [20]
inactive: all other assays above

C#CC(C)N(C)C(=O)Nc1ccc(Cl)cc1 (stereo not drawn)
not listed: [6] | [7] | [12] | [13] | [14] | [18]
inactive: all other assays above

CC1COc2ccccc2N1 (stereo not drawn)
not listed: [6] | [12] | [14] | [18] | [20]
inactive: all other assays above
